Most compounds without a hit are left out; they make up all but 1.8% or so of the library.
HTR2A ag: mouse HTR2A agonism via beta-arrestin recruitment | AID 624169 | CHO-K1 mHTR2A beta-arrestin complementation, luminescence; percent of 30 µM serotonin response | activation, % at 7.6 µM | 360,000 compounds, 0.66% hits | P35363;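 active = activation above a run cutoff, the mean activation of all tested compounds plus 3 SD, cut at about 14% in these data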;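 also: 0% = plate median of compound wells and 100% = 30 µM serotonin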
LANA-H2B inh: blocks KSHV LANA binding to histone H2A/H2B | inhibition, % (concentration not given with the values) | 320,000 compounds, 0.6% hits | cell-free LANA-H2A/H2B peptide, fluorescence polarization | Q9QR71; in the data active = inhibition mostly above about 10%, no sharp cut-off; inactive = mostly below about 6.7%
TLR9-MyD88 inh: TLR9-MyD88 interaction inhibition; 340,000 compounds, 0.21% hits; inhibition, % at 4.98 µM; CHO BLA complementation TLR9-MyD88, CCF4 FRET ratio; Q9NR96+Q99836; AID 504734;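 active = inhibition above the mean over all tested compounds plus 3 SD, cut at about 21% in these data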;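 also: 0% = DMSO only wells and 100% = clavulanate BLA inhibitor control wells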
Rtt109 HAT inh: C. albicans Rtt109 histone acetyltransferase inhibition | purified Rtt109/Vps75, ThioGlo CoA-SH fluorescence, 4 h | 330,000 compounds, 0.16% hits | Q5AAJ8 | inhibition, % at 34.9 µM;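 active = inhibition of at least 50% in every replicate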
Target sequence (Q5AAJ8 whole entry, looked up): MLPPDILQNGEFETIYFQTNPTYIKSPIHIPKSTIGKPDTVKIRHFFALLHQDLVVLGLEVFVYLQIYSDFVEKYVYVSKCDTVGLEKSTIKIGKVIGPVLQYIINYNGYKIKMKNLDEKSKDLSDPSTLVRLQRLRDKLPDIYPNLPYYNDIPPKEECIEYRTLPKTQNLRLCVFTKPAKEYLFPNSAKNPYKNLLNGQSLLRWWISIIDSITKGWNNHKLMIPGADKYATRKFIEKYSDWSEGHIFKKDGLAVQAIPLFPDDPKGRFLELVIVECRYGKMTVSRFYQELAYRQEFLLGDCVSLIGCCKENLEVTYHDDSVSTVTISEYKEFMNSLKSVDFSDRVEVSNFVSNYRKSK
TLR4 MyD88 comp: TLR4-MyD88 interaction inhibition in cells. 200,000 compounds, 0.18% hits. AID 861. O00206+Q99836. HeLa CL3-4 TLR4/MyD88 BLA complementation, FRET ratio. inhibition, % at 8.4 µM; in the data active = inhibition above about 25%;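 also: 0% = vehicle and 100% = reference inhibitor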
NOD2-RIPK2 inh: blocks binding of human NOD2 to RIPK2 | CHO BLA complementation NOD2-RIPK2, CCF4 ratio | inhibition, % at 4.98 µM | 360,000 compounds, 0.38% hits; in the data active = inhibition above about 21%;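 also: 0% = vehicle only and 100% = reference blocker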
TLR9-MyD88 cf: confirmation of human TLR9-MyD88 binding inhibitors. inhibition, % at 4.98 µM. CHO TLR9/MyD88 BLA complementation, CCF4 FRET ratio. 680 compounds, 51% hits. shares compounds with TLR9-MyD88 inh;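 active = mean inhibition across three repeats above about 21% taken from the earlier screen, limit read from the data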;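 also: blue over green emission ratio reports constitutive TLR9 MyD88 association via BLA complementation; 0% = DMSO vehicle wells and 100% = clavulanate BLA inhibitor wells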
BLA counter-1: beta-lactamase reporter inhibition, counter-screen artifact; shares compounds with TLR9-MyD88 inh; CHO-BLA cells, CCF4 FRET ratio, BLA reporter; inhibition, % at 4.98 µM; 680 compounds, 7% hits;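 active = mean inhibition above a 50% cutoff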;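 also: counterscreen of TLR9-MyD88 hits on CMV-driven BLA in CHO-K1 cells; 0% = DMSO alone and 100% = clavulanate blocking BLA; higher means less blue over green ratio so more BLA blockade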
TLR9 CHO cytotox: counter-screen for TLR9-MyD88 inhibitors: cytotoxicity in CHO cells. inhibition, % at 4.98 µM. luminescence. 680 compounds, 39% hits. shares compounds with TLR9-MyD88 inh; in the data active = inhibition above about 11%
MOR ag counter: OPRM1 agonism in mouse HTR2A counterscreen. shares compounds with HTR2A ag. U2OS OPRM1 beta-arrestin PathHunter, luminescence; DMSO 0%, DAMGO 9.3 µM 100%. activation, % at 9.3 µM. 2,300 compounds, 5.3% hits. AID 624380;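 active = mean activation above the mean of DMSO-only wells plus 3 SD, cut at about 0.5% in these data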
m5-HT2A ag conf: mouse HTR2A agonism confirmed. shares compounds with HTR2A ag. CHO-K1 PathHunter beta-arrestin recruitment, luminescence; DMSO 0%, 30 µM serotonin 100%. activation, % at 7.6 µM. 2,300 compounds, 19% hits;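 active = mean activation across triplicates above the hit threshold derived in the original primary screen, cut at about 15% in these data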
NOD2 RIPK2 conf: NOD2-RIPK2 interaction inhibition confirmed. 1,200 compounds, 70% hits. CHO cells, NOD2-RIPK2 BLA complementation, CCF4 FRET. inhibition, % at 4.98 µM. shares compounds with NOD2-RIPK2 inh;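 active = mean inhibition across replicates above a set limit taken from the earlier primary screen, cut at about 21% in these data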;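 also: 0% = DMSO-only wells and the high end = clavulanate BLA-blocked wells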
BLA counter-2: hits BLA reporter in NOD2-RIPK2 inhibitor counterscreen. shares compounds with NOD2-RIPK2 inh. CHO BLA reporter, CCF4 FRET ratio. inhibition, % at 4.98 µM. 1,200 compounds, 57% hits;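 active = mean inhibition above the low-control mean inhibition plus three low-control SD, cut at about 11% in these data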;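 also: 0% = DMSO only wells and 100% = clavulanate high control wells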
Numbers without * were called inactive; / = no result shown.

SMILES	HTR2A ag	LANA-H2B inh	TLR9-MyD88 inh	Rtt109 HAT inh	TLR4 MyD88 comp	NOD2-RIPK2 inh	TLR9-MyD88 cf	BLA counter-1	TLR9 CHO cytotox	MOR ag counter	m5-HT2A ag conf	NOD2 RIPK2 conf	BLA counter-2
CCn1nc(NC(=O)c2cccnc2)c2cc3cccc(C)c3nc21	3	-7	23*	-29	-16	-20	-6	-1	1	/	/	/	/
O=C(Nc1cccc(Cl)c1)C1CCCN(S(=O)(=O)c2ccc(F)cc2)C1 (stereo unspecified)	-2	/	-5	13	-4	0	/	/	/	/	/	/	/
Cc1ccc(-n2sc3cc(F)ccc3c2=O)c(C)c1	3	/	30*	/	/	38*	19	-1	85*	/	/	26*	15*
Cc1ccc(S(=O)(=O)NCCN(CCNS(=O)(=O)c2ccc(C)cc2)S(C)(=O)=O)cc1	24*	-1	6	-12	-6	-4	/	/	/	-1	-4	/	/
COc1ccc(NC(=O)CC(=O)Nc2ccc(OC)cc2OC)c(OC)c1	-2	0	2	/	3	1	/	/	/	/	/	/	/
CCOc1ccc(CNC(=O)CS(=O)(=O)Cc2nc(-c3ccc(OC)cc3)oc2C)cc1	20*	-4	-8	0	/	-11	/	/	/	0	0	/	/
COc1ccc2c(CC(=O)OCC(=O)N3CCc4ccccc43)coc2c1	16*	-1	2	-6	12	-4	/	/	/	0	-5	/	/
COc1cc2c3nnc(-c4ccc(F)cc4)c-3cn(Cc3ccc(F)cc3)c2cc1OC	18*	-2	24*	-11	2	56*	11	15	3	0	15*	61*	64*
CC(C)(C)S(=O)(=O)N1C[C@H]2C(=CC[C@@H]3C(=O)N(c4ccccc4)C(=O)[C@@H]32)[C@H]1CCO	-1	/	6	4	/	-19	/	/	/	/	/	/	/
COc1ccc(NC(=O)Nc2ccc3c(c2)C(=O)N([C@H](C)CO)C[C@H](C)[C@@H](CN(C)S(=O)(=O)c2ccc(F)cc2)O3)cc1	18*	2	3	22	/	-4	/	/	/	-1	-3	/	/
COc1ccc(N2C(=O)CSC2c2ccc(F)c(F)c2)cc1 (stereo unspecified)	4	-2	5	-5	/	-2	/	/	/	/	/	/	/
CCOc1ccc2c(c1)C(C)=CC(C)(C)N2S(=O)(=O)c1ccc(NC(C)=O)cc1	0	-3	-6	15	/	19	/	/	/	/	/	/	/
Cc1ccsc1CNC(=O)C1(C)CCN1C(=O)C(C)C (stereo unspecified)	2	/	/	/	/	-3	/	/	/	/	/	/	/
C[C@@H]1CN([C@@H](C)CO)C(=O)c2cc(Br)cnc2O[C@H]1CN(C)C(=O)Nc1ccc(F)cc1	1	/	-11	/	/	1	/	/	/	/	/	/	/
O=C1NC2(CCCC2)C(=O)N1CC(=O)N(Cc1ccccc1)c1ccccc1	6	-1	1	1	/	-7	/	/	/	/	/	/	/
CCc1ccccc1-n1nnnc1SCC(=O)Nc1cc(C)on1	15*	2	1	12	/	-1	/	/	/	0	7	/	/
CN(c1ccccc1)c1ccc(/C=C/[N+](=O)[O-])cc1	-3	-1	26*	-6	10	75*	28*	11	81*	/	/	89*	29*
O=C(Nc1cccc2c1C(=O)NC2=O)c1ccc(S(=O)(=O)N2CCCC2)cc1	1	2	38*	-460	22	22*	9	13	4	/	/	34*	43*

Source: PubChem BioAssay
